The target of one test is PRUNE. Description: pooled miR-30 sensor sort-seq; sequence = guide strand. As to conditions: shRNA.
TATAGATAGTCTTCTGGTCTTT returned a sensor-assay potency score (higher = more potent) of -0.453.

On to TATTCGTGCTACATGAGGCTGA, for which the sensor-assay potency score (higher = more potent) came to 0.818.

Consider TTTCTTTCGAGAGACCTGGGTG, for which the sensor-assay potency score (higher = more potent) is -0.0186.

Turning to TTGTCTATAGATAGTCTTCTGG, the sensor-assay potency score (higher = more potent) was -0.685.

In turn, TTCCTTGTCCACTTGCTCCCTG showed a sensor-assay potency score (higher = more potent) of 0.334.

On to TTACCTTCCACATAGCTACAGA, for which the sensor-assay potency score (higher = more potent) is -0.331.

A further test has as its target PSD4. The description is as above. As to conditions: shRNA.
The sequence AAGGTGTGGAACATCTTCCAGC displayed a sensor-assay potency score (higher = more potent) of -0.755.

The sequence TTTTCTTCAAGGAACTTGGCTG returned a sensor-assay potency score (higher = more potent) of -0.084.

For the sequence TTAAGCAGCATGATTGCACATG, the sensor-assay potency score (higher = more potent) is -0.729.

TTACCTCTCTATCCTCTCCAGT came in with a sensor-assay potency score (higher = more potent) of -0.76.

TTTCCCTTGGGCACTCTCCTGG had a sensor-assay potency score (higher = more potent) of -0.299.

As to TTGCGCTTCACCTTGGCCGTGG, the sensor-assay potency score (higher = more potent) was found to be 0.0843.

With TAGCTAGCTTGTCTCCAGCTGG, the sensor-assay potency score (higher = more potent) was -0.572.

TGCACGTAGGTCTCGTAGCGGG displayed a sensor-assay potency score (higher = more potent) of -1.25.

TCTTCTTGCCGTCTGCATCTTG: the sensor-assay potency score (higher = more potent) was -0.456.

Turning to TAAGGTGTGGAACATCTTCCAG, the sensor-assay potency score (higher = more potent) was -1.04.

TCACTCTTTACTTCCTCGCCTG had a sensor-assay potency score (higher = more potent) of -0.455.

In another test the target is PSG2. The description is as above. As to conditions: shRNA.
TAAAAGTGATGCTGTGACCAGG had a sensor-assay potency score (higher = more potent) of -0.171.

With AAACCTATGAGTCATAGGGAGG, the sensor-assay potency score (higher = more potent) is -1.86.

TTGACTGTCAACGATGTGGAGC came in with a sensor-assay potency score (higher = more potent) of -0.475.

The sequence TAGAGGTTATCTCCTGAACGGT yielded a sensor-assay potency score (higher = more potent) of -0.865.

ACAAGTAGAGGTTATCTCCTGA came in with a sensor-assay potency score (higher = more potent) of 0.66.

TTCTTGTAGAAGCAGAGACTTT registered a sensor-assay potency score (higher = more potent) of -1.51.

Consider TTTCGGACAGCTGAAACCTATG, for which the sensor-assay potency score (higher = more potent) was -1.61.

In the case of TAGAAGCAGAGACTTTGACTGT, the sensor-assay potency score (higher = more potent) is -0.247.

Sequence TTTCTCGTCCACTATATGCAGG yielded a sensor-assay potency score (higher = more potent) of -0.849.

The sequence TTAAAAGTGATGCTGTGACCAG had a sensor-assay potency score (higher = more potent) of -0.575.

For the next test, the target named is PSIP1. Described as above. As to conditions: shRNA.
For the sequence TTCATGGTCGGTATCTTCCTTT, the sensor-assay potency score (higher = more potent) is -0.126.

For the sequence TTAAGTTTTAGTGACTTCCTAA, the sensor-assay potency score (higher = more potent) was -0.13.

Turning to TTATACAACATTGTAGACTTTT, the sensor-assay potency score (higher = more potent) is -0.451.

Take TTGATTGTTTAGTTGCTGCCTG: the sensor-assay potency score (higher = more potent) is 0.524.

TTCAACATCAAACCTATGCTTA: the sensor-assay potency score (higher = more potent) turned out to be 0.354.

For TATCTATCTCCCATAAACCTTC, the sensor-assay potency score (higher = more potent) is -0.586.

In turn, TTGACTTGAAAATTTCACTTTT had a sensor-assay potency score (higher = more potent) of -0.471.

Consider TTAGTCACATCCTCATTGCTGG, for which the sensor-assay potency score (higher = more potent) came to 0.128.

Turning to TTAGTTACTAGTGCCTGCCTAT, the sensor-assay potency score (higher = more potent) was found to be 0.32.

As to TTGAAAATATGCTACAACCATG, the sensor-assay potency score (higher = more potent) is -1.01.

In turn, TTAATCTCAGCATGTATCCTTT showed a sensor-assay potency score (higher = more potent) of 0.197.

(Values after the OligoGym collection.)
Also: reference of the scale not given here.
